Shown are actives, neighbours in structure and some others; about 2.4% of the full set was active somewhere.
SENP7 block – SENP7 protease inhibitors, primary screen, biochemical, luminescence, uHTS | Sentrin-specific protease 7 (Homo sapiens), Q9BQF6 | recombinant SENP7, Z-RLRGG-aminoluciferin luminescence, 40 min | inhibition, % at 5 µM | 330,000 compounds, 1.5% hits | AID 434973, 2010;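 active means inhibition above about 50% at the single test dose, limit read from the data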;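 further: plate controls were DMSO with enzyme for no effect and no enzyme buffer wells for full effect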
Target sequence (Q9BQF6 706-1050 limits assumed): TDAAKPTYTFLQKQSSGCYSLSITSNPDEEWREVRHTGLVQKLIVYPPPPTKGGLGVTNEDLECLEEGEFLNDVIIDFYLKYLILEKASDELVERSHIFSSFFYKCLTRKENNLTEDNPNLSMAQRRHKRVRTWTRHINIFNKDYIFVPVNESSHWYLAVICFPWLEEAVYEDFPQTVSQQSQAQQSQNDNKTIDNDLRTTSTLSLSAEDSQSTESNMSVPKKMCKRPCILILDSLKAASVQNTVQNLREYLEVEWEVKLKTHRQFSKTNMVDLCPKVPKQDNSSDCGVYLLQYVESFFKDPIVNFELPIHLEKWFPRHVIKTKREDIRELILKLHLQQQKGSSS
SENP8 block-1 – human SENP8 protease inhibitors, primary screen, biochemical, fluorescence, Nedd8 protein substrate, uHTS. Sentrin-specific protease 8 (Homo sapiens), Q96LD8. 360,000 compounds, 0.64% hits. inhibition, % at 20 µM. recombinant SENP8; in the data active means inhibition mostly above about 40%, no sharp cut-off; inactive means mostly below about 27%
Target sequence (Q96LD8 whole entry, looked up): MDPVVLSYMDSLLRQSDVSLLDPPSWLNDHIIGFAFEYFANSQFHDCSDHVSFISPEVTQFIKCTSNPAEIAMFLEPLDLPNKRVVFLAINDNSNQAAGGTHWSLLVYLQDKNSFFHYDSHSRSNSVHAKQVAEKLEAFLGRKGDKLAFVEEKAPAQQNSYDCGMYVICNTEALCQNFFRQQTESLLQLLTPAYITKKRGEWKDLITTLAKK
SENP8 block-2 – SENP8 protease inhibitors, primary screen, biochemical, luminescence | Sentrin-specific protease 8 (Homo sapiens), Q96LD8 | purified SENP8, Z-RLRGG-aminoluciferin cleavage | inhibition, % at 10 µM | 330,000 compounds, 1.2% hits | AID 2540, 2010; in the data active means inhibition above about 50%
Platelet DG rel – inhibitors of platelet dense granule secretion, primary screen, cell-based, MLPCN, human platelets; inhibition, %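 (compounds screened at 7.5 µM in platelet-rich plasma)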; AID 1663, 2009; human platelet-rich plasma, SFLLRN dense granule ATP release, luminescence; 300,000 compounds, 0.22% hits;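 active means mean replicate score, as percent of positive control, at or above 50; inconclusive means mean below 50 but at least one replicate at or above 50; inactive means mean and every replicate below 50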
SENP6 block – SENP6 protease inhibitors, primary screen, biochemical, luminescence, uHTS; Sentrin-specific protease 6 (Homo sapiens), Q9GZR1; Recombinant SENP6 catalytic domain, aminoluciferin luminescence; inhibition, % at 10 µM; 330,000 compounds, 1.8% hits; AID 2599, 2010;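 active means inhibition above about 50% at the single tested dose, limit read from the data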;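 further: plate controls were DMSO wells with enzyme for no effect and DMSO wells lacking enzyme for full effect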
SENP8 conf – SENP8 protease inhibitors, retest, confirmation, biochemical, luminescence, single concentration; 6,200 compounds, 40% hits; inhibition, % at 12.5 µM; Recombinant SENP8, Z-RLRGG-aminoluciferin luminescence, 60 min; shares compounds with SENP7 block;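 active means mean inhibition across replicates above about 50%, limit read from the data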
SENP6 confirm – SENP6 protease inhibitors, confirmation, biochemical, luminescence, single concentration | shares compounds with SENP7 block | recombinant SENP6, Z-RLRGG-aminoluciferin luminescence | inhibition, % at 12.5 µM | 6,200 compounds, 58% hits
SENP7 conf – SENP7 protease inhibitors, retest, confirmation, biochemical, luminescence, single concentration; shares compounds with SENP7 block; recombinant SENP7, Z-RLRGG-aminoluciferin luminescence, 40 min; inhibition, % at 12.5 µM; 6,200 compounds, 69% hits; AID 488917, 2010
Casp3 SENP sel – caspase-3 protease inhibitors, confirmation, selectivity assay for SENP inhibitor project, biochemical, single concentration. inhibition, % at 12.5 µM. 6,200 compounds, 60% hits. purified caspase-3, Z-DEVD-aminoluciferin luminescence, 60 min. shares compounds with SENP7 block. AID 488918, 2010;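 active means mean inhibition above about 50%, limit read from the data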;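 further: plate controls were enzyme with DMSO for no effect and wells without caspase-3 for full effect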
SENP luc ctr – luminescence interference (SENP counter-screen); shares compounds with SENP7 block; Pre-incubated SENP8/Z-RLRGG-aminoluciferin, luciferase luminescence interference; inhibition, % at 12.5 µM; 6,200 compounds, 39% hits;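 active means mean inhibition above about 50% when retested at one dose, limit read from the data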;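 further: plate controls were DMSO wells with completed reaction for no effect and substrate without enzyme for full effect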
The depositor's hits bear a star; ? = inconclusive; / = no result shown.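 How the source made its calls, unless noted: active means mean inhibition above about 50% in the one-dose retest (limit read from the data); inactive means the rest.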

SMILES	SENP7 block	SENP8 block-1	SENP8 block-2	Platelet DG rel	SENP6 block	SENP8 conf	SENP6 confirm	SENP7 conf	Casp3 SENP sel	SENP luc ctr
ON1C(c2ccc(Cl)cc2Cl)N(O)[C@H]2CCCC[C@H]21 (stereo not given in full)	1.4	12.2	-1.8	-2.0	-2.6	/	/	/	/	/
O=C(O)c1cccc(C(=O)Nc2cccc(NC(=O)C3CCCO3)c2)c1 (stereo not given)	49.5	5.7	42.4	20.8	56.6*	74.1*	71.2*	90.8*	66.6*	47.3
Cc1ccnc2nc(C(=O)Nc3ccc4c(c3)OCO4)nn12	-2.4	22.7	57.3*	21.3	67.0*	35.7	63.4*	53.3*	90.5*	29.6
CCOc1ccc(/C(C)=N\NC(=O)Cc2ccccc2)cc1	-5.2	29.3	7.5	-1.4	96.3*	-2.0	-10.9	-6.2	-3.7	-8.5
CN(C)c1ccc(C(=O)c2ccc(O)cc2O)cc1	41.9	31.4	49.1	9.3	67.3*	53.8*	51.4*	83.2*	45.5	60.5*
O=C(NCc1ccc2c3c(cccc13)C(=O)N2)c1cccs1	/	-369.5	/	4.8	/	/	/	/	/	/
O=C(N/N=C/c1ccc(O)cc1)c1cccc(N/N=C/c2ccc(O)cc2)c1	22.1	-31.8	14.5	5.0	52.3*	5.6	-11.3	25.4	24.7	32.4
CN(CC(=O)Nc1ccc(OC(F)(F)F)cc1)C(=O)Cc1cccs1	-4.7	-0.9	-13.8	/	4.7	/	/	/	/	/
Cc1ccc(/C=C/S(=O)(=O)NCCC(=O)NCc2ccc(F)cc2)cc1	1.8	3.2	3.6	/	2.9	/	/	/	/	/
Cc1cc(=O)n2[nH]c(SCc3ccccc3)nc2n1	-9.3	11.1	-11.2	1.8	-27.2	/	/	/	/	/
CCCc1cc(C(=O)Nc2ccccc2SC)no1	2.6	10.0	1.5	-2.2	22.0	/	/	/	/	/
CN(C)c1ccc(/C=C(\NC(=O)c2ccccc2)C(=O)NCCN2CCOCC2)cc1	-0.3	-50.2	1.9	8.5	-4.3	/	/	/	/	/
c1cncc(-c2noc(-c3ccc4ccccc4c3)n2)c1	90.8*	-171.6	82.5*	-1.9	89.6*	55.5*	69.1*	94.3*	75.2*	18.6
Fc1ccccc1CSc1nc2ccccc2[nH]1	85.3*	16.2	78.5*	-8.8	82.9*	86.4*	85.3*	95.5*	83.4*	85.6*
Cc1ccc(NC(=O)N2CCc3ccccc32)cc1	93.7*	31.6	89.0*	33.5	85.7*	91.4*	93.5*	100.7*	94.4*	93.7*
NC(=O)C1CCN(Cc2nc3cc(C(F)(F)F)ccc3c(=O)[nH]2)CC1	0.6	4.3	3.5	0.5	-0.6	/	/	/	/	/
Cc1ccn2cc(-c3ccc(Br)cc3)nc2c1	97.2*	-424.5	94.1*	32.0	91.5*	55.9*	94.0*	96.2*	93.7*	38.9
O=C(O)c1ccc(NC(=S)NC(=O)c2ccc3ccccc3c2)cc1	24.1	11.3	-7.2	-3.4	-9.1	/	/	/	/	/
O=C(Nc1ccc(C#Cc2ccccc2)cc1)C1CC1	68.4*	7.6	25.8	-0.6	46.9	9.4	40.1	63.6*	26.0	4.6
Oc1ccc(-c2nc3ccccc3s2)cc1	99.3*	-437.4	96.1*	?	97.6*	98.6*	99.1*	102.0*	95.3*	95.3*
Cc1ccc(C(=O)CC(c2cccs2)S(=O)(=O)c2ccc(C)cc2)cc1 (stereo not given)	62.8*	29.6	-3.9	-12.7	61.9*	7.4	7.7	-4.4	3.6	3.7
CC(=Nc1ccc(C)cc1C)c1sc2ccccc2c1O	65.8*	-25.0	65.0*	8.7	78.3*	71.0*	80.0*	91.0*	59.9*	17.3
O=C(C1=C(O)C(=O)N(CC2CCCO2)C1c1cccc(Cl)c1)c1ccco1 (stereo not given)	-0.6	7.9	-15.0	-2.0	-6.2	/	/	/	/	/
Cn1c(=O)c2c(nc(SCCN3CCOCC3)n2Cc2cccc3ccccc23)n(C)c1=O	-0.2	2.8	-9.4	0.2	-30.6	/	/	/	/	/
O=[N+]([O-])c1ccccc1N/N=C/c1cccc(O)c1O	98.4*	55.2*	87.9*	46.9	91.5*	16.5	29.9	19.5	22.5	12.4
SMILES	SENP7 block	SENP8 block-1	SENP8 block-2	Platelet DG rel	SENP6 block	SENP8 conf	SENP6 confirm	SENP7 conf	Casp3 SENP sel	SENP luc ctr
COc1ccc(NC2c3ccccc3C(=O)N2Cc2ccccc2Cl)cc1OC (stereo not given)	10.2	12.5	2.0	-2.1	17.2	/	/	/	/	/
Cc1ccc(C(=O)Nc2cccc(C(=O)O)c2)cc1S(=O)(=O)N1CCOCC1	-3.6	8.3	56.6*	4.9	61.3*	72.8*	67.9*	89.0*	50.1*	28.4
O=C(/C=C/c1ccc(O)c(O)c1)c1ccc(S(=O)(=O)N2CCCCCC2)cc1	-3.2	26.8	-9.1	-16.1	-21.9	/	/	/	/	/
COCCCNC(=O)c1cccn2c(=O)c3cc4ccccc4cc3nc12	29.5	-93.8	85.4*	-0.6	81.7*	-18.6	-10.3	-6.1	-9.1	-4.6
CN1CCN(c2ccc(NC(=O)Cc3ccccc3)cc2)CC1	-4.4	5.4	-8.7	-5.9	0.1	/	/	/	/	/
CCOC(=O)NNc1ccc2nonc2c1[N+](=O)[O-]	12.2	/	61.1*	2.0	63.9*	66.0*	79.9*	41.9	30.1	6.4
CC(=C\c1ccccc1)/C=C1/SC(=S)N(CCC(=O)O)C1=O	1.9	17.1	88.6*	-4.3	91.2*	30.4	91.9*	94.3*	80.0*	50.9*
C/C(=N\OC(=O)c1ccc(C)cc1)c1sc(C)nc1C	77.3*	15.8	62.4*	31.4	78.9*	12.1	72.8*	92.5*	78.6*	57.2*
O=c1oc2ccccc2cc1-c1cn2cccnc2n1	47.4	-349.0	36.1	7.7	58.5*	45.6	46.6	82.2*	81.7*	31.3
N#CC1=C(N)Oc2c(ccc3ccccc23)C1c1ccsc1 (stereo not given)	16.2	-115.0	8.8	-5.2	61.8*	-21.3	-18.0	-6.9	-8.2	-0.6
O=C(/C=C/c1ccc(O)cc1)c1ccc(NC2=C(N3CCCCC3)C(=O)c3ccccc3C2=O)cc1	47.9	25.3	67.0*	30.4	76.0*	64.2*	84.9*	77.2*	95.0*	84.4*

Source: PubChem (several laboratories)
